Active and inactive are the calls of the source.
Legend:
[1] = tested on: PRMT1 (protein arginine N-methyltransferase 1); assay: PRMT1 binders on small-molecule microarrays, primary screen, biochemical, small-molecule microarray, 635 nm fluorescence (AID 1088); settings: small-molecule microarray binding, higher = more signal;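 further: binding of Prmt1 protein to compounds spotted on small-molecule microarray slides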
[2] = yeast growth modulation, basal conditions, primary screen, YJM789 clinical isolate, OD600, 24 h (AID 1089);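 further: growth of clinical yeast isolate S. cerevisiae YJM 789 seeded 1000 cells per well; test concentration not given here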; settings: S. cerevisiae YJM789 growth, higher = more signal, called active from +8 up or from −8 down
[3] = fission yeast growth modulation, primary screen, strain 972, OD600, 24 h, no modulator (AID 1090);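 further: basal condition with compound alone and no growth modifier present; test concentration not given here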; settings: S. pombe 972 growth, higher = more signal, called active from +8 up or from −8 down
[4] = S. cerevisiae growth modulation with rapamycin, primary screen, strain BY4716, OD600, 96 h (AID 1091); settings: higher = more signal, called active from +8 up or from −8 down; further: test concentration not given here
[5] = target: Torsin-1A-interacting protein 2 (Homo sapiens) (UniProt Q8NFQ8); assay: LULL1 binders on small-molecule microarray, primary screen, cell lysate, human LULL1 lysate, 635/667 nm fluorescence (AID 1092); settings: hLULL1 lysate binding, 635 nm fluorescence, higher = more signal;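 further: probe is lysate of COS7 cells overexpressing human LULL1; score merges per-feature 667 nm fluorescence with signal-to-noise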
Chain of Torsin-1A-interacting protein 2 (Homo sapiens) (Q8NFQ8 whole entry, looked up): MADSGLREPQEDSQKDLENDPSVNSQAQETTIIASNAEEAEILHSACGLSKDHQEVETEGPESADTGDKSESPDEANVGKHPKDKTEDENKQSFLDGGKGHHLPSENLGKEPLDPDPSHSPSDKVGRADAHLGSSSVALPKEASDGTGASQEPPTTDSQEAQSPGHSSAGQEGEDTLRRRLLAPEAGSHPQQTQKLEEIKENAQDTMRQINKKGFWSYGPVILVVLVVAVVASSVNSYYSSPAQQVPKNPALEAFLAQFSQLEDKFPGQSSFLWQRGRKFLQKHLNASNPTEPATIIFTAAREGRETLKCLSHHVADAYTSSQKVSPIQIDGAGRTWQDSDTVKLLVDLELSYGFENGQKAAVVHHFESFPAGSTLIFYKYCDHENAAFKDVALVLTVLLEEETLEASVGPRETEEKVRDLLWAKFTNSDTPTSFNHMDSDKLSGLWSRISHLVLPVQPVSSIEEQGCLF

[6] = E. coli growth modulation, two-sided OD650, primary screen, E. coli filamentation project, strain DRC41, 24 h (AID 1093); settings: OD650, 24 h, higher = more signal, called active from +8 up or from −8 down;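 further: MC1000 strain lacking acrAB efflux and sulA so SOS filamentation is blocked; test concentration not given here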
[7] = small-molecule microarray binders of probe aLefty2, primary screen, biochemical, biotinylated probe, 635/667 nm fluorescence (AID 1094); settings: higher = more signal;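 further: score merges spot fluorescence near 667 nm with spot signal-to-noise ratio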
[8] = tested on: Noggin (protein binding on small-molecule microarray); assay: Noggin binders on small-molecule microarray, primary screen, biochemical, 635/667 nm fluorescence (AID 1095); settings: 635 nm fluorescence, higher = more signal;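 further: score merges 667 nm feature fluorescence with signal to noise over triplicate slides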
[9] = target: Neurogenic locus notch homolog protein 3 (Homo sapiens) (UniProt Q9UM47); assay: NOTCH3 binders on small-molecule microarray, primary screen, biochemical, 635/667 nm fluorescence (AID 1096); settings: NOTCH3 binding, 635 nm fluorescence, higher = more signal
Chain of Neurogenic locus notch homolog protein 3 (Homo sapiens) (Q9UM47 whole entry, looked up): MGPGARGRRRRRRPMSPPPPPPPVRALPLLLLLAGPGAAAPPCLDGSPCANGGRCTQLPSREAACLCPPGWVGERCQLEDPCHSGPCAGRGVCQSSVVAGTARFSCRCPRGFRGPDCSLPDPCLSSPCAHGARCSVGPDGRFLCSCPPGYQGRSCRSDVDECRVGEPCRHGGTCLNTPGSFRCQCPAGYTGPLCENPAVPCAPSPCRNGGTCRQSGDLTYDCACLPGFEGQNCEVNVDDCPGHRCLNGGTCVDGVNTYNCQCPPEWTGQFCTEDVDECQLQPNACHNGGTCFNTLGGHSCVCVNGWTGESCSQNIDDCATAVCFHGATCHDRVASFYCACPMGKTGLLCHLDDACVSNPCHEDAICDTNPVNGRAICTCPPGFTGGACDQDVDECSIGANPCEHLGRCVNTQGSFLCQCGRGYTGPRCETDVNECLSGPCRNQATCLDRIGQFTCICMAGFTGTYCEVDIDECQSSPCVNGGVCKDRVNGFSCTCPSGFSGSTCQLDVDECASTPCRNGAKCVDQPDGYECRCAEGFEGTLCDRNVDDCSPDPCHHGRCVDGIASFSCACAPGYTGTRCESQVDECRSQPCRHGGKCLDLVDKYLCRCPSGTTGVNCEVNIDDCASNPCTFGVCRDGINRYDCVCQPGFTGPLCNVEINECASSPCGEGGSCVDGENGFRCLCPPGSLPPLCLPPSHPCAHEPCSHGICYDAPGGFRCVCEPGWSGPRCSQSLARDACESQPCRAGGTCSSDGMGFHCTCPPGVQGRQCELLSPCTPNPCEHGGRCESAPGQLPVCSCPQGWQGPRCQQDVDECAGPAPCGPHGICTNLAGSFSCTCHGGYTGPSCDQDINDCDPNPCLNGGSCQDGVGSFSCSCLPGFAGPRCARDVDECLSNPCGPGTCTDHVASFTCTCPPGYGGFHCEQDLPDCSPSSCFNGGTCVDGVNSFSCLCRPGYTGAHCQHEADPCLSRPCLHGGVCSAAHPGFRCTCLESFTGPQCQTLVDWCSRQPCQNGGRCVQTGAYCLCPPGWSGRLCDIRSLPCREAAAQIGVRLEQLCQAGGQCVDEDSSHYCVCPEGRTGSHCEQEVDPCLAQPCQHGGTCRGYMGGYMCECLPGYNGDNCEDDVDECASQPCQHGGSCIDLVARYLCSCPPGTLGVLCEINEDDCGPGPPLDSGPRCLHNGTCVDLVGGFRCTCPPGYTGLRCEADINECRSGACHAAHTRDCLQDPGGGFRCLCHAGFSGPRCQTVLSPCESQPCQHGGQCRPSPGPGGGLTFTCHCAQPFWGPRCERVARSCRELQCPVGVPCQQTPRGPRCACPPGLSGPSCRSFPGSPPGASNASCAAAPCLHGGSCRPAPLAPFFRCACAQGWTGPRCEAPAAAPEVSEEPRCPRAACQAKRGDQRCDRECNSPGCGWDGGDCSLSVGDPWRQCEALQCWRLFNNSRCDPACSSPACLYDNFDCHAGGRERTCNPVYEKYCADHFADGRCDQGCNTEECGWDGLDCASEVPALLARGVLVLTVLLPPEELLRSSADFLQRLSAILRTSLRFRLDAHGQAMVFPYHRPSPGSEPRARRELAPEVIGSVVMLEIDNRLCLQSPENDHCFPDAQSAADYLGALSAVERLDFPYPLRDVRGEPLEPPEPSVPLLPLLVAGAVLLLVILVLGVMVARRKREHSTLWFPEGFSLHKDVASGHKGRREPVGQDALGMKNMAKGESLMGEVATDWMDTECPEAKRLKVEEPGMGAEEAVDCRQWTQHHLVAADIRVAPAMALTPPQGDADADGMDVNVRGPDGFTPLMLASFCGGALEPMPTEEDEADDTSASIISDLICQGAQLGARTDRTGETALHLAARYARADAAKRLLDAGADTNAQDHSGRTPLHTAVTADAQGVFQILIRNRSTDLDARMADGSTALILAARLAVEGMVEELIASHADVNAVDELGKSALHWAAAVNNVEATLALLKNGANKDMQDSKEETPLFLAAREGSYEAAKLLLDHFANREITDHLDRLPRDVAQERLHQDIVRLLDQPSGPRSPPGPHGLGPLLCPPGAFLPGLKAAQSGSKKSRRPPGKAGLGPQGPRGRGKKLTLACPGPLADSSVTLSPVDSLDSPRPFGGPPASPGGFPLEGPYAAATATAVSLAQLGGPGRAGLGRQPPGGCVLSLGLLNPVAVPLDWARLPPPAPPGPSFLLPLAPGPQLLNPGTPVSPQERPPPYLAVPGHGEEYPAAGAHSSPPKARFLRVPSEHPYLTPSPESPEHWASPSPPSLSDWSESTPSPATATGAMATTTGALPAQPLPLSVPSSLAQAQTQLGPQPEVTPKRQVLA

[10] = small-molecule microarray binders of probe aEGFR, primary screen, biochemical, biotinylated probe, 635/667 nm fluorescence (AID 1097); settings: higher = more signal;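 further: probe is a biotinylated anti-EGFR antibody binding compounds printed on slides; score combines fluorescence near 667 nm and signal to noise of each spot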
[11] = tested on: Plasmodium falciparum Sir2 (PF13_0152, Sir2A); assay: pfSir2 binders on small-molecule microarrays, primary screen, biochemical, small-molecule microarray, 635 nm fluorescence (AID 1098); settings: small-molecule microarray binding, fluorescence 635 nm; higher = more signal;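 further: score merges spot fluorescence intensity with its signal-to-noise ratio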
[12] = small-molecule microarray binders of probe aDKK1, primary screen, biochemical, biotinylated probe, 635/667 nm fluorescence (AID 1099); settings: higher = more signal;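 further: score merges 667nm spot fluorescence with signal to noise across triplicate slides; reference of the scale not given here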
[13] = small-molecule microarray binders of probe aCHRDL2, primary screen, biochemical, biotinylated probe, 635/667 nm fluorescence (AID 1100); settings: higher = more signal
[14] = splicing luciferase reporter signal modulators, primary screen, spliceosome inhibition project, cell-based, HEK293, splice +/- reporter (AID 1101); settings: luminescence, 24 h, higher = more signal, called active from +8 up or from −8 down;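 further: HEK293 cells carrying a splicing-competent luciferase reporter gene; test concentration not given here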
[15] = target: Fibroblast growth factor 10 (Homo sapiens) (UniProt O15520); assay: FGF10 binders on small-molecule microarrays, primary screen, biochemical, small-molecule microarray, 635 nm fluorescence (AID 1102); settings: FGF10 binding, fluorescence 635 nm, higher = more signal
Chain of Fibroblast growth factor 10 (Homo sapiens) (O15520 whole entry, looked up): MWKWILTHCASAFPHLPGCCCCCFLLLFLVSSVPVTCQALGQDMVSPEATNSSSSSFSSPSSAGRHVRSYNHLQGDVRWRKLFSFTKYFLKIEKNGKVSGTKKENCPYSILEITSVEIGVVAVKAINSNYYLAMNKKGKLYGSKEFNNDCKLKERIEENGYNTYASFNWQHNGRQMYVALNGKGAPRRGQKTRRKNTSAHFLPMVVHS

[16] = tested on: glycogen synthase kinase-3 (GSK3A per assay name; protocol says GSK3B); assay: GSK3 binders on small-molecule microarrays, primary screen, biochemical, small-molecule microarray, 635 nm fluorescence, GSK3A (AID 1103); settings: small-molecule microarray binding, fluorescence 635 nm; higher = more signal; further: the record names both GSK3A and GSK3B
[17] = target: Epidermal growth factor receptor (Homo sapiens) (UniProt P00533); assay: EGFR binders on small-molecule microarrays, primary screen, biochemical, small-molecule microarray, 635 nm fluorescence (AID 1104); settings: EGFR binding, higher = more signal;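 further: score merges 667 nm emission intensity with spot signal to noise over triplicate slides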
Chain of Epidermal growth factor receptor (Homo sapiens) (P00533 whole entry, looked up): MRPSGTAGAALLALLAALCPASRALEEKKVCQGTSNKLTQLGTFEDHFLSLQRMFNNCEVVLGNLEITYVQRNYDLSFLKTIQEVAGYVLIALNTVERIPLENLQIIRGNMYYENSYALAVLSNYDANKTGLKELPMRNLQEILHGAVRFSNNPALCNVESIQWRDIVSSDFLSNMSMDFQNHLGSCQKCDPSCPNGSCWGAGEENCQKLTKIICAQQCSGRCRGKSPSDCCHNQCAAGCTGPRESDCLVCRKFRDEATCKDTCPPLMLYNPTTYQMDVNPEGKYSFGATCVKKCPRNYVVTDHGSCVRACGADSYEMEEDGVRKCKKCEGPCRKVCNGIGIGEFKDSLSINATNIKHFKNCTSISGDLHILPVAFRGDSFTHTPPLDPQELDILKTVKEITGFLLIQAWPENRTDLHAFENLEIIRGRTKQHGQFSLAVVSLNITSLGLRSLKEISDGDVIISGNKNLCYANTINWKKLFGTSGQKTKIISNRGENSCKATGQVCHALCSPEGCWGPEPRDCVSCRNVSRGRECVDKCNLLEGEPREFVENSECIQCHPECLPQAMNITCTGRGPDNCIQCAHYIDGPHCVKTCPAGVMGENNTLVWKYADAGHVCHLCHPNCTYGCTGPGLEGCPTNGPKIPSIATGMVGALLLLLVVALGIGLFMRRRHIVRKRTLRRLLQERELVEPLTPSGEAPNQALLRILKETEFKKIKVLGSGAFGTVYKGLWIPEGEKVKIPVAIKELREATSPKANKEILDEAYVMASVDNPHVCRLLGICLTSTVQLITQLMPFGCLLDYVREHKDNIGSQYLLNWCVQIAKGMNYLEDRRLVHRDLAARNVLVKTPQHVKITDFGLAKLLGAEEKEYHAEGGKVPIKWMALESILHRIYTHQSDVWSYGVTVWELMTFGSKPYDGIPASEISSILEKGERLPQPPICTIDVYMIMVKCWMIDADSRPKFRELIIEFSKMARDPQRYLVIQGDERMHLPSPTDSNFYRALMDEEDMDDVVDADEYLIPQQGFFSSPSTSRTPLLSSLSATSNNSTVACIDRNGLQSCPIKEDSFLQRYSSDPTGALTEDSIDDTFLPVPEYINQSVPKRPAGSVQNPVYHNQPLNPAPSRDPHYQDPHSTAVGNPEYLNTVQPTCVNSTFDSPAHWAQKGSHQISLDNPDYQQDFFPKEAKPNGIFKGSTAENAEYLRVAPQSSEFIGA

[18] = target: Follistatin-related protein 3 (Homo sapiens) (UniProt O95633); assay: FSTL3 binders on small-molecule microarrays, primary screen, biochemical, small-molecule microarray, 635 nm fluorescence (AID 1105); settings: FSTL3 binding, higher = more signal;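 further: score merges emission near 667 nm and signal to noise per printed spot across three slides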
Chain of Follistatin-related protein 3 (Homo sapiens) (O95633 whole entry, looked up): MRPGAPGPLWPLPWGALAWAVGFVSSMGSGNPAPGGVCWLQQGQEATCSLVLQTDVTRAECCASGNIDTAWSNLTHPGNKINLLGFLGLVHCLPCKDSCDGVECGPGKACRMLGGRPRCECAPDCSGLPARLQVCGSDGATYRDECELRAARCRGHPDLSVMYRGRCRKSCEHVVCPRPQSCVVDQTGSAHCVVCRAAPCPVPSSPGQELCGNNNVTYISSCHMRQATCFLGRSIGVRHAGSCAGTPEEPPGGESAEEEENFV

[19] = target: Dickkopf-related protein 1 (Homo sapiens) (UniProt O94907); assay: DKK1 binders on small-molecule microarrays, primary screen, biochemical, small-molecule microarray, 635 nm fluorescence scan (AID 1106); settings: DKK1 binding, higher = more signal;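 further: score merges emission near 667 nm with signal to noise over three replicate slides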
Chain of Dickkopf-related protein 1 (Homo sapiens) (O94907 whole entry, looked up): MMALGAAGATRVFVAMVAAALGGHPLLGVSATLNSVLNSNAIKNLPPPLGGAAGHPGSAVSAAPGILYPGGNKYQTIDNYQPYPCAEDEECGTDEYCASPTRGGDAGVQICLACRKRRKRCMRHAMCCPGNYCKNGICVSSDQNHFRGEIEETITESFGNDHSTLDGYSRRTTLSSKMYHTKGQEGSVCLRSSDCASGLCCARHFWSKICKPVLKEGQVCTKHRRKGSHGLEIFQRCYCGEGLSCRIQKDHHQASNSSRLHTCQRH

[20] = tested on: Inhibin beta A chain (activin A); assay: INHBA (activin A) binders on microarrays, primary screen, biochemical, small-molecule microarray, 635 nm fluorescence scan (AID 1107); settings: small-molecule microarray binding, higher = more signal;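 further: mouse activin A protein probed at 4.33 µg/mL on printed slides; score merges bound-protein fluorescence near 667 nm with spot signal-to-noise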

Row | Compound | composite z-score [1] | z-score [2] | z-score [3] | z-score [4] | composite z-score [5] | z-score [6] | composite z-score [7] | composite z-score [8] | composite z-score [9] | composite z-score [10] | composite z-score [11] | composite z-score [12] | composite z-score [13] | z-score [14] | composite z-score [15] | composite z-score [16] | composite z-score [17] | composite z-score [18] | composite z-score [19] | composite z-score [20]
1 | COC(=O)[C@@]1(Cc2ccc(F)cc2)[C@H]2c3cc(C(=O)N4CCCC4)n(CCc4ccc(OC)c(Br)c4)c3C[C@H]2CN1C(=O)c1ccccc1 | 1.4 | 0.0318 (inactive) | 1.53 (inactive) | 2.31 (inactive) | 3.52 | -0.224 (inactive) | 0.436 | -0.0473 | 1.03 | 0.324 | 0.972 | 1.55 | 1.52 | -2.23 (inactive) | 0.68 | 1.33 | -0.0295 | 1.22 | -0.813 | 0.475
2 | O=c1cccc(-c2ccccc2)o1 | -0.159 | -1.42 (inactive) | -3.79 (inactive) | -0.482 (inactive) | -0.568 | -0.528 (inactive) | -0.18 | -0.124 | -0.435 | -0.136 | 0.906 | -0.196 | -0.186 | 0.92 (inactive) | 0.421 | 0.211 | -0.648 | -0.337 | -0.1 | 1.4
3 | CC(C)C(O)C1C=CC2C(=O)N(C)C(=O)C2N1N1CCCCC1 (stereo not given) | 0.594 | 0.252 (inactive) | 0.891 (inactive) | -0.199 (inactive) | 3.58 | -1.46 (inactive) | 0.169 | 0.315 | 0.217 | 0.0635 | 1.61 | 0.184 | 0.674 | 1.15 (inactive) | 0.709 | 0.752 | 0.403 | 0.159 | 0.13 | 0.976
4 | COc1ccc([Si](C)(C)[C@@H]2[C@@H](CCO)O[C@]3(C(=O)N(Cc4ccc(N5C(=O)c6cccc7cccc5c67)cc4)c4ccccc43)[C@H]2C)cc1 | 0.856 | 1.41 (inactive) | 1.54 (inactive) | 35.5 (active) | 0.854 | 0.631 (inactive) | -0.0728 | -0.753 | -0.017 | -0.208 | 1.03 | 0.0129 | 0.598 | -1.11 (inactive) | -0.66 | -0.445 | -1.13 | -0.66 | -0.674 | -0.194
5 | COc1ccc([Si](C)(C)[C@@H]2[C@@H](CCO)O[C@]3(C(=O)N(Cc4cccc(N(C=O)c5ccccc5)c4)c4ccccc43)[C@H]2C)cc1 | 1.12 | 1.35 (inactive) | 0.946 (inactive) | 9.98 (active) | 0.745 | 1.03 (inactive) | -0.0719 | 0.145 | 0.258 | -0.201 | 0.883 | 0.0396 | 0.541 | -2.49 (inactive) | -0.0644 | 0.364 | -0.222 | -0.0339 | -0.0116 | 1.03

From PubChem BioAssay
